Source: PubChem BioAssay AID431 (Sanford-Burnham Center for Chemical Genomics, 2006)
Out of some 63,000 compounds screened, about 1,100 (1.7%) were called active. What follows is part of a selection rich in actives, with near analogues and random picks from the rest. Measured potencies and affinities stand elsewhere. Unmarked numbers belong to inactive results.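 Rule for the calls: active = compounds whose percent cytotoxicity in the single-dose primary screen, scaled between solvent and toxic-drug controls, exceeds 50; inactive = the rest.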

Test: viability loss of HPDE-C7K cells – cell-based, fluorescence, HTS, primary screen (AID 431);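 note: 0% = DMSO solvent wells and 100% = doxorubicin-treated wells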
Conditions: HPDE-C7K KRASV12 cells, Alamar Blue viability, 48 h; at 10 µM; hits give high values
For `CCc1nnc(NC(=O)CSc2nnc(-c3ccccc3OC)n2-c2ccccc2)s1`, the cytotoxicity was -6.6%.
Work on `COc1ccc(N(CC(=O)N2CCc3ccccc32)S(=O)(=O)c2c(C)noc2C)cc1` yielded a cytotoxicity of 2%.
`COc1cccc(/C=N/n2c(CO)nc3ccccc32)c1OC` showed a cytotoxicity of -4.1%.
In the case of `CCOc1ccc(OCc2ccc(C(=O)O)o2)cc1`, the cytotoxicity is reported as -2.9%.
For `CCCc1nnc(NC(=O)c2c(O)c3cccc4c3n(c2=O)CC4)s1`, the cytotoxicity was 43.6%.
`O=C1CC(SCc2nc3ccccc3[nH]2)C(=O)N1c1cccc(F)c1` (stereo not drawn) gave a cytotoxicity of -0.8%.
With `Nc1c(S(=O)(=O)c2ccccc2)c2nc3ccccc3nc2n1/N=C/c1ccco1` the cytotoxicity was 45.3%.
For `COc1ccc(-c2cc(C(=O)N3CCN(C(c4ccccc4)c4ccccc4)CC3)no2)cc1`, the cytotoxicity was 2.7%.
In the case of `Cc1c(-c2ccccc2)nc(N)c(C#N)c1-c1ccco1`, the cytotoxicity is reported as -7.4%.
In the case of `Clc1ccc(-n2nnnc2Sc2ncnc3sccc23)cc1`, the cytotoxicity is reported as -6.3%.
In the case of `CSc1nnc2n(CCc3ccccc3)c(=O)c3c4c(sc3n12)CCCC4`, the cytotoxicity is reported as 15.3%.
For `CCOc1ccc(C(=O)N2CCc3cc(OC)c(OC)cc3C2)cc1OCC`, the cytotoxicity was 45.5%.
In the case of `COc1ccc(C(O)C(CN2CCOCC2)c2ccccc2)cc1F` (stereo not drawn), the cytotoxicity is reported as -8.6%.
Compound `COc1ccc(OC)c(NC(=O)CSc2nnc(CNC(=O)COc3ccc(Cl)cc3)o2)c1` has a cytotoxicity of -3%.
For `c1ccc(-c2nc(N3CCN(c4ccccc4)CC3)nc(-n3ccnc3)n2)cc1`, the cytotoxicity was 30.8%.
With `CCc1nc(OCCN(C)C)c2oc3ccccc3c2n1` the cytotoxicity was -2.7%.
With `CCOC(=O)c1c(N)sc2c(OC)c(Br)ccc12` the cytotoxicity was 58.8% (active).
In the case of `C=CCn1c(O)c(C2=c3ccccc3=NC2=O)sc1=Nc1ccc(O)cc1`, the cytotoxicity is reported as 117% (active).
With `COc1cc(C(=O)O)ccc1OC(C)=O` the cytotoxicity was -2.6%.
In the case of `O=C1NCCN1C(=O)C12CC3CC(CC(C3)C1)C2`, the cytotoxicity is reported as -2.7%.
`CCC(=O)N/C=C/n1cnc2cc(C(F)(F)F)ccc21` gave a cytotoxicity of 15.3%.
Work on `CCCC(=O)NCCc1nc2ccccc2n1C` yielded a cytotoxicity of -5.4%.
In the case of `COc1ccccc1C(=O)Nc1ccc(S(=O)(=O)Nc2cc(C)on2)cc1`, the cytotoxicity is reported as 3.1%.
Work on `O=C(COC(=O)CN1C(=O)c2ccccc2C1=O)Nc1ncc(Cl)cc1Cl` yielded a cytotoxicity of -11.3%.
With `Cc1ccc(C)c(OCC(=O)Nc2cc(C)on2)c1` the cytotoxicity was 4.9%.
With `C=C1[C@@H](C)C2[C@H](Cc3ccccc3)NC(=O)[C@]23OC(=O)CC[C@H](O)CCC[C@H](C)C/C=C/[C@H]3[C@@H]1O` (stereo partly drawn) the cytotoxicity was 59.8% (active).
`COc1cccc(OC)c1C(=O)Nn1c(C2CCC2)nc2ccccc2c1=O` gave a cytotoxicity of -10.3%.
Work on `O=C(Cn1c(=O)sc2ccccc21)Nc1ccccc1C(=O)O` yielded a cytotoxicity of 18.1%.
